In PubChem BioAssay AID504386 (National Center for Advancing Translational Sciences (NCATS), 2011):
Inconclusive results are not listed. A call without a number means that no potency is given here. Active and inactive are the calls of the source. Calls come from the whole dose curve; as a rule, active = well fitted curve in the direction sought with a large enough effect; inconclusive = small, poorly fitted or top-dose-only effect, or another doubt; inactive = no such curve, though single readings can be large or run the other way.

These molecules were tested against Runt-related transcription factor 1 (Homo sapiens) + Core-binding factor subunit beta (Homo sapiens) (UniProt Q01196+Q13951) (assay: qHTS Assay for Compounds Blocking the Interaction Between CBF-beta and RUNX1 for the Treatment of Acute Myeloid Leukemia: SAR for Probe). Settings: AlphaScreen CBFb-His/RUNX1-biotin binding, biochemical; series mostly up to 136 µM.
Sequence of Runt-related transcription factor 1 (Homo sapiens) + Core-binding factor subunit beta (Homo sapiens) (Q01196 whole entry, looked up): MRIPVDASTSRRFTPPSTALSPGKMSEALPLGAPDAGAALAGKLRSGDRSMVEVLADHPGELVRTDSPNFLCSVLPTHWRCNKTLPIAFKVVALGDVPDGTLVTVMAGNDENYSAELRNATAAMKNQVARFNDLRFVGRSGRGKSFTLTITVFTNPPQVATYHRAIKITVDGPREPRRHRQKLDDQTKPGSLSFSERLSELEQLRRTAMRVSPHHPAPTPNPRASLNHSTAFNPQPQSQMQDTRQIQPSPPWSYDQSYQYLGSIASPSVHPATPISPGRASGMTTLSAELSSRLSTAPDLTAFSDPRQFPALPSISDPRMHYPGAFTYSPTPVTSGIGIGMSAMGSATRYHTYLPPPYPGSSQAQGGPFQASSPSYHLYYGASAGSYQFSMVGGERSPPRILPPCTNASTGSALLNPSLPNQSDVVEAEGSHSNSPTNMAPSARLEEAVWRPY
Sequence of Runt-related transcription factor 1 (Homo sapiens) + Core-binding factor subunit beta (Homo sapiens) (Q13951 whole entry, looked up): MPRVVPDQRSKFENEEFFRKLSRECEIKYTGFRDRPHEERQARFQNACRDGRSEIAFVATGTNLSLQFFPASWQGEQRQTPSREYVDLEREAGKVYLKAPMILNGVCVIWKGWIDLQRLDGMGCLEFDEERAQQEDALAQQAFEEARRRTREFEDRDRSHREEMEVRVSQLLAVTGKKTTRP
Text: NIH Chemical Genomics Center [NCGC] NIH Molecular Libraries Probe Production centers Network [MLPCN] MLPCN Grant: X01MH083259-01 Assay Submitter (PI): Paul Liu NCGC Assay Overview: Core Binding Factor (CBF) abnormalities are associated with 20-25% of all acute myeloid leukemias (AML), of which 5-10% are further sub classified as acute myelomonocytic leukemia with eosinophilia, also known as M4Eo in the FAB classification scheme. This subtype of leukemia is usually associated with chromosome 16 inversion (p13:q22). Chromosome 16 inversion results in formation of the fusion oncogene CBFB-MYH11, which encodes the fusion protein CBF-beta-SMMHC. […] It has been hypothesized that the interference of CBF-beta and RUNX1 binding could have therapeutic implications for patients with CBF mediated leukemias. We developed a CBF-beta and RUNX1 binding assay in AlphaScreenTM format and optimized it for high throughput screening to search for inhibitors. The goal of this project is to screen MLPCN's compound collection (MLSMR) for identifying the inhibitors of the interaction between CBF-beta and RUNX1 proteins as research probes. If these probes work well in the animal models, the ultimate goal of this project is to development a new drug treatment for this disease. This assay can not be used to assess how apparent inhibitors interfere with protein binding, and whether inhibitors specifically bind to either protein. Disruption of this protein-protein interaction, through any mechanism, is the intended target activity. The present data set was run to confirm the activity of analogs to the probe in the primary screening assay.
NCGC Assay Protocol Summary: Step, Parameter, Description (1) Reagent, 3 uL CBFb-His/RUNX1-biotin mix incubated together for 20 minutes at room temperature (30 nM each) (2) Compound or control, 23 nL compound stock solution (3) Incubation, 15 minutes at Room temperature (4) Reagent, 1 uL 50 ng each of beads (Nickel beads and streptavidin beads) (5) Incubation, 90 minutes at Room temperature (6) Detection, […], Envision reader in AlphaScreenTM mode Keywords: MLSMR, MLPCN, NIH Roadmap, qHTS, NCGC, Core binding factor, CBF, CBF-beta, Acute myeloid leukemia
With `C[C@H](N)C(=O)Nc1ccc(Cl)cc1C(=O)c1ccc[nH]1` the Potency was “inactive”.
In the case of `CCC(=O)Nc1ccc(Cl)cc1C(=O)c1ccc[nH]1`, the Potency is reported as “inactive”.
With `NCCCC[C@H](N)C(=O)Nc1ccc(Cl)cc1C(=O)c1ccc[nH]1` the Potency was “inactive”.
With `NCC(=O)Nc1ccc(Cl)cc1C(=O)c1ccc[nH]1` the Potency was 29.6 µM (active).
With `NCCC(=O)Nc1ccc(Cl)cc1C(=O)c1ccc[nH]1` the Potency was “inactive”.
In the case of `CC(C)[C@H](N)C(=O)Nc1ccc(Cl)cc1C(=O)c1ccc[nH]1`, the Potency is reported as “inactive”.
